Results on 12 compounds are retold here after PubChem BioAssay (NCATS).

Results filed as inconclusive are left out. Active and inactive are the calls of the source. The call rests on the fitted dose curve; in most records, active means well fitted inhibition curve with a large enough effect; inconclusive means small, poorly fitted or top-dose-only effect; inactive means flat fitted curve, though single readings scatter.

Holding throughout (assay): qHTS profiling for inhibitors of Plasmodium falciparum proliferation (AID 504749); further: nearly all actives have a fitted effect of over 60% in size
Conditions in all cases: P. falciparum in erythrocytes, SYBR Green DNA, 72 h; series mostly up to 28.7 µM

One assay deals with AA1029. In a few lines: (§1)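 In a 72 h erythrocytic culture (37 C, humidified, 5% CO2) at 2.5% hematocrit and 0.3% starting parasitemia, compounds were tested; SYBR Green I in detergent lysis buffer stained parasite DNA overnight.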
The next assay concerns CP211. An outline of the steps: as §1
Another assay concerns CP215. An outline of the steps: as §1
Another assay concerns CP260. An outline of the steps: as §1
In a further assay the test system is CP297. In a few lines: as §1
In the next assay the test system is CP315. An outline of the steps:
as §1

For a further assay, the system named is CP335. An outline of the steps:
as §1

Another assay relates to DFO2036. An outline of the steps: as §1
Another assay has as its system DIV30. In a few lines: as §1
The subject of the next assay is FAB9. In a few lines:
as §1

The test system of another assay is ICS. In a few lines:
as §1

A further assay relates to JCK. An outline of the steps:
as §1

The subject of the next assay is N140. In a few lines: as §1
Another assay relates to PAD. In a few lines: as §1
The subject of another assay is PC15. In a few lines:
as §1

For the next assay, the system named is PC26. In a few lines: as §1
The subject of another assay is TAB109. An outline of the steps: as §1
The test system of the next assay is TAB113. In a few lines:
as §1

The next assay deals with TAB165. An outline of the steps:
as §1

The next assay has as its system W2. An outline of the steps:
as §1
Potency means the concentration at half of the fitted maximal effect.

As for `CC(c1ncncc1F)[C@](O)(Cn1cncn1)c1ccc(F)cc1F` (stereo not given in full), the Potency result in the assay on AA1029, in the assay on CP211, in the assay on CP215, with CP260, with CP297 and with CP315 was “inactive” in each case. In addition, the Potency result with CP335, in the assay on DFO2036, in the assay with DIV30, in the assay with FAB9, in the assay on ICS and in the assay with JCK was “inactive” throughout. Besides, the Potency entry in the assay with N140, in the assay on PAD, in the assay with PC15, in the assay with PC26, in the assay with TAB109 and in the assay on TAB113 was “inactive” in each case. Moreover, the Potency result with TAB165 and with W2 was “inactive” each time.
Regarding `CC(O)C1CCC2C3CCC4CC(O)CCC4(C)C3CCC12C` (stereo not given), the Potency result with AA1029, in the assay with CP211, in the assay with CP215, in the assay on CP260, in the assay with CP297 and with CP315 was “inactive” in each case. For the same compound, the Potency result in the assay with CP335, in the assay with DFO2036, with DIV30, with FAB9, in the assay with ICS and in the assay on JCK was “inactive” throughout. Further, the Potency entry in the assay with N140, in the assay on PAD, in the assay on PC15, in the assay with PC26, in the assay with TAB109 and with TAB113 was “inactive” in each case. The Potency result in the assay with TAB165 and in the assay on W2 was “inactive” each time.
Consider `O=c1[nH]c(=O)n(C2C[C@H](O)[C@@H](CO)O2)cc1C(F)(F)F` (stereo not given in full), for which the Potency entry with AA1029, with CP211, in the assay on CP215, in the assay on CP260, with CP297 and in the assay with CP315 was “inactive” throughout. Also, the Potency result in the assay with CP335, in the assay on DFO2036, with DIV30, in the assay on FAB9, with ICS and with JCK was “inactive” each time. Moreover, the Potency entry in the assay with N140, in the assay on PAD, with PC15, in the assay on PC26, with TAB109 and in the assay with TAB113 was “inactive” in each case. In addition, the Potency result with TAB165 and with W2 was “inactive” each time.
As to `CC(C)(C)C(=O)OCC(=O)C1CCC2C3CCC4=CC(=O)CCC4(C)C3CCC12C` (stereo not given), the Potency entry with AA1029, with CP211, in the assay with CP215, with CP260, in the assay on CP297 and in the assay with CP315 was “inactive” each time. The Potency entry in the assay with CP335, in the assay on DFO2036, with DIV30, in the assay on FAB9, in the assay with ICS and in the assay with JCK was “inactive” each time. The Potency result in the assay on N140, with PAD, in the assay on PC15, in the assay on PC26, with TAB109 and in the assay with TAB113 was “inactive” in each case. Moreover, the Potency result in the assay on TAB165 and in the assay with W2 was “inactive” in each case.
In the case of `CC[C@@H](C)C(N)C(=O)O` (stereo not given in full), the Potency result in the assay on AA1029, in the assay with CP211, in the assay with CP215, with CP260, in the assay on CP297 and in the assay on CP315 was “inactive” throughout. In addition, the Potency entry in the assay with CP335, with DFO2036, in the assay with DIV30, in the assay with FAB9, in the assay on ICS and in the assay on JCK was “inactive” each time. Moreover, the Potency result with N140, in the assay on PAD, in the assay on PC15, in the assay on PC26, with TAB109 and in the assay on TAB113 was “inactive” in each case. Moreover, the Potency entry in the assay with TAB165 and with W2 was “inactive” each time.
As to `O=c1ccn(C2OC(COP(=O)(O)OC3C(CO)OC(n4ccc(=O)[nH]c4=O)C3O)C(O)C2O)c(=O)[nH]1` (stereo not given), the Potency entry in the assay on AA1029, in the assay on CP211, in the assay on CP215, in the assay with CP260, in the assay with CP297 and with CP315 was “inactive” throughout. The Potency result in the assay with CP335, in the assay with DFO2036, in the assay on DIV30, with FAB9, with ICS and in the assay on JCK was “inactive” throughout. Further, the Potency entry with N140, in the assay on PAD, in the assay with PC15, in the assay with PC26, with TAB109 and in the assay with TAB113 was “inactive” each time. Moreover, the Potency entry with TAB165 and with W2 was “inactive” in each case.
Take `CC[C@@H]1/C=C(\C)C[C@H](C)C[C@H](OC)[C@H]2O[C@@](O)(C(=O)C(=O)N3CCCC[C@H]3C(=O)O[C@H](/C(C)=C/[C@@H]3CC[C@H](Cl)[C@H](OC)C3)[C@H](C)[C@@H](O)CC1=O)[C@H](C)C[C@@H]2OC`: the Potency result in the assay on AA1029, with CP211, in the assay on CP215, with CP260, in the assay on CP297 and in the assay with CP315 was “inactive” throughout. Besides, the Potency entry in the assay with CP335, in the assay with DFO2036, in the assay on DIV30, with FAB9, with ICS and in the assay on JCK was “inactive” each time. Moreover, the Potency entry with N140, in the assay on PAD, with PC15, with PC26, with TAB109 and with TAB113 was “inactive” each time. Also, the Potency result with TAB165 and with W2 was “inactive” each time.
For the compound `Cc1ccc(Nc2ncccc2C(=O)O)cc1C`, the Potency result in the assay on AA1029, in the assay with CP211, in the assay on CP215, in the assay on CP260, in the assay with CP297 and in the assay on CP315 was “inactive” throughout. The Potency result in the assay on CP335, in the assay on DFO2036, in the assay on DIV30, with FAB9, with ICS and in the assay with JCK was “inactive” each time. Also, the Potency result in the assay on N140, in the assay with PAD, in the assay on PC15, in the assay on PC26, in the assay with TAB109 and with TAB113 was “inactive” in each case. The Potency entry in the assay on TAB165 and with W2 was “inactive” in each case.
Regarding `CC(C)C[C@@H](NC(=O)[C@@H](Cc1ccccc1)NC(=O)c1cnccn1)B(O)O`, the Potency in the assay on AA1029 was 0.112 µM (active); in the assay with CP211, 0.757 µM (active); in the assay on CP215, 0.675 µM (active); in the assay with CP260, 0.1 µM (active); in the assay with CP297, 0.379 µM (active); in the assay with CP315 it was 0.379 µM (active). For the same compound, the Potency in the assay on CP335 is 0.107 µM (active); in the assay on DFO2036, 0.112 µM (active); with DIV30, 0.338 µM (active); with FAB9 it was 0.141 µM (active); in the assay with ICS it was 0.0447 µM (active); with JCK, 0.141 µM (active). Moreover, the Potency in the assay with N140 is 0.1 µM (active); in the assay on PAD it was 0.141 µM (active); in the assay with PC15 it was 0.316 µM (active); in the assay with PC26, 0.338 µM (active); in the assay with TAB109 it was 0.0708 µM (active); in the assay with TAB113, 0.1 µM (active). Also, the Potency with TAB165 is 0.0708 µM (active); in the assay on W2, 0.0601 µM (active).
Consider `C=CCn1c(=O)n(C2OC(CO)C(O)C2O)c2nc(N)[nH]c(=O)c21` (stereo not given), for which the Potency entry with AA1029, in the assay on CP211, in the assay with CP215, in the assay on CP260, in the assay with CP297 and with CP315 was “inactive” each time. In addition, the Potency result with CP335, in the assay with DFO2036, in the assay on DIV30, with FAB9, with ICS and in the assay on JCK was “inactive” each time. In addition, the Potency entry in the assay on N140, in the assay on PAD, in the assay with PC15, in the assay with PC26, in the assay on TAB109 and in the assay with TAB113 was “inactive” each time. The Potency result with TAB165 and in the assay on W2 was “inactive” in each case.
In the case of `NC(C(=O)O)c1ccc(O)cc1` (stereo not given), the Potency entry in the assay with AA1029, in the assay with CP211, in the assay on CP215, with CP260, in the assay with CP297 and in the assay with CP315 was “inactive” in each case. In addition, the Potency result with CP335, in the assay on DFO2036, with DIV30, with FAB9, in the assay on ICS and in the assay with JCK was “inactive” in each case. Also, the Potency entry with N140, in the assay with PAD, in the assay with PC15, in the assay on PC26, in the assay with TAB109 and in the assay on TAB113 was “inactive” in each case. The Potency entry in the assay on TAB165 and with W2 was “inactive” throughout.
Regarding `CC(=O)NC1[C@H]([C@H](O)[C@H](O)CO)OC(C(=O)O)=C[C@H]1N=C(N)N` (stereo not given in full), the Potency result in the assay with AA1029, in the assay with CP211, in the assay on CP215, in the assay on CP260, with CP297 and in the assay with CP315 was “inactive” each time. The Potency result in the assay with CP335, in the assay on DFO2036, with DIV30, in the assay on FAB9, with ICS and with JCK was “inactive” throughout. Further, the Potency entry with N140, in the assay with PAD, in the assay on PC15, in the assay on PC26, with TAB109 and in the assay on TAB113 was “inactive” each time. Besides, the Potency result with TAB165 and with W2 was “inactive” throughout.
